Assay outcomes from PubChem BioAssay.
CYP2C9 activ: increases human cytochrome P450 2C9 activity. P11712. recombinant CYP2C9, luciferin-H conversion, luminescence; stronger effect = higher value; factor 1 = untreated enzyme, 0 = blocked. activation factor at 5 µM. hit rate 1.4% among 96,000. AID 1024;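 active = activation factor of 2 or more for CYP2C9 at a 5 µM dose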;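 note: 0 = sulfaphenazole-blocked wells and 1 = vehicle-only wells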
Cav32 inh: human Cav3.2 channel inhibition, primary screen; O95180; Cav3.2-expressing cells, Fluo-4 calcium fluorescence FDSS; stronger effect = lower value; B-score at 10 µM; hit rate 4% among 100,000;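 active = single-dose well whose peak fluorescence ratio is a statistical outlier from its plate by either plate-standardised score or position-corrected B-score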
CYP2C19 inh: human CYP2C19 inhibition; P33261; hit rate 21% among 96,000; CYP2C19 Supersomes, luciferin-H EGE luminescence, 30 min; inhibition, % at 5 µM;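 active = CYP2C19 inhibition above a set limit at 5 µM in the primary screen, cut at about 50% in these data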;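 note: plate controls were negative control wells for no effect and 2.5 mM tranylcypromine positive control for full effect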
Target sequence (P33261 whole entry, looked up): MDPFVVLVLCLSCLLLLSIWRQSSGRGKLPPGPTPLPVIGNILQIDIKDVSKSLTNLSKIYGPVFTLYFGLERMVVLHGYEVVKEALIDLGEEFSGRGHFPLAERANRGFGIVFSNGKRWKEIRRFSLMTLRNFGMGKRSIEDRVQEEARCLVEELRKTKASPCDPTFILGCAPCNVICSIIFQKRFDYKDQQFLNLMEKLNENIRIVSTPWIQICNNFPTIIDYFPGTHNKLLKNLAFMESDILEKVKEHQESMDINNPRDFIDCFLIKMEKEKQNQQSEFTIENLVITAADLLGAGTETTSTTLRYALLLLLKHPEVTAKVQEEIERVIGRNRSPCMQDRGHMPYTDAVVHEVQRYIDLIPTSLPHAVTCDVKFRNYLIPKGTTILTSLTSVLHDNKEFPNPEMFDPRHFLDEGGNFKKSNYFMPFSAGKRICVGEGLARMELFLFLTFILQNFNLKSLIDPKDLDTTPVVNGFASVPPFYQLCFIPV
CYP2C9 inhib: inhibitors of human CYP2C9. CYP2C9 Supersomes, luciferin-H conversion, luminescence. inhibition, % at 5 µM. hit rate 20% among 96,000;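 active = blocking of liver enzyme CYP2C9 beyond about 50% at 5 µM, limit read from the data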
CYP2C19 act: cytochrome P450 2C19 (human) activation; recombinant CYP2C19, luciferin-H EGE luminescence; stronger effect = higher value; 0 = fully inhibited enzyme, 1 = untreated enzyme; activation factor at 5 µM; 96,000 tested, under 10 active; AID 1025;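 active = activation factor of at least 2 at 5 µM in the primary screen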;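 note: 0 = wells with 2.5 mM tranylcypromine and 1 = vehicle-only wells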
An asterisk follows results filed as active. A selection: hits, their analogues and other compounds. The true share with any hit is near 27%.

For CCc1ccccc1OCc1nnc(N)s1 the results were CYP2C9 activ 1.3, Cav32 inh -0.39, CYP2C19 inh 35, CYP2C9 inhib -26 and CYP2C19 act 0.6.
Cc1ccc(C(=O)NCCSc2ccc(Cl)cc2)cc1[N+](=O)[O-] was read as Cav32 inh -5.8*.
Screening CCCCc1ccc(NC(=O)OC)cc1 returned CYP2C9 activ 0.4, Cav32 inh 0.019, CYP2C19 inh 49, CYP2C9 inhib 65* and CYP2C19 act 0.5.
O=C1Oc2ccccc2C2(O)C3CCCCCC3C12 (stereo not given) was read as CYP2C9 activ 0.8, Cav32 inh 0.55, CYP2C19 inh 95*, CYP2C9 inhib 20 and CYP2C19 act 0.1.
For CC(=O)Nc1nonc1NC(=O)c1ccc(C(C)(C)C)cc1 the results were CYP2C9 activ 0.8, Cav32 inh -0.33, CYP2C19 inh 42, CYP2C9 inhib 20 and CYP2C19 act 0.6.
For CCN(c1ccccc1)S(=O)(=O)c1ccc(F)cc1C the results were CYP2C9 activ 0.9, Cav32 inh -3.9, CYP2C19 inh 67*, CYP2C9 inhib 10 and CYP2C19 act 0.3.
`O=C(CCCCCCN1C(=O)c2ccccc2C1=O)N1CCC(c2ccccc2)C1` (stereo not given) gave Cav32 inh -4.3*.
Screening CCCc1cc(C(=O)NCCc2ccccc2)no1 returned CYP2C9 activ 0.6, Cav32 inh -0.16, CYP2C19 inh 63*, CYP2C9 inhib 40 and CYP2C19 act 0.4.
Cn1c(-c2ccc(F)cc2)cnc1SCC(=O)Nc1ccccc1N1CCOCC1 was read as CYP2C9 activ 0.5, Cav32 inh -0.45, CYP2C19 inh 68*, CYP2C9 inhib 46 and CYP2C19 act 0.3.
For CCOC(=O)Cn1c(=O)c(-c2ccccc2N)nc2ccccc21 the results were Cav32 inh -0.13.
Screening CCN(CCNC(=O)C1CCN(Cc2nc(-c3ccc(Cl)cc3)oc2C)CC1)c1ccccc1 returned CYP2C9 activ 1, Cav32 inh -8.4*, CYP2C19 inh 22, CYP2C9 inhib 2 and CYP2C19 act 0.8.
`C=CCOC(=O)C1=C[C@@H](c2ccc(Br)cc2)C[C@@H](OCc2ccc(CO)cc2)O1` gave Cav32 inh -1.1.
`COc1ccc(CCNC(=O)c2nnn(-c3cccc(C)c3)c2N)cc1OC` gave CYP2C9 activ 0.3, Cav32 inh 0.45, CYP2C19 inh 8, CYP2C9 inhib 68* and CYP2C19 act 0.9.
Screening COc1cccc(Oc2cn[nH]c2-c2ccc(O)cc2O)c1 returned CYP2C9 activ 0, Cav32 inh -2.7, CYP2C19 inh 98*, CYP2C9 inhib 97* and CYP2C19 act 0.
Screening CCOc1ccccc1-n1c(SCC(=O)NC(C)CC)nnc1-c1ccoc1C (stereo not given) returned CYP2C9 activ 0.8, Cav32 inh 0.95, CYP2C19 inh -1, CYP2C9 inhib 16 and CYP2C19 act 1.
Screening CCOC(=O)C(CC(C)C)CP(=O)(O)CNC(=O)OCc1ccccc1 (stereo not given) returned CYP2C9 activ 0.9, Cav32 inh -0.014, CYP2C19 inh -1, CYP2C9 inhib 10 and CYP2C19 act 1.
Screening CCOC(=O)N1CCN(Cc2c(F)cccc2Cl)CC1 returned CYP2C9 activ 0.6, Cav32 inh -1.3, CYP2C19 inh 17, CYP2C9 inhib 42 and CYP2C19 act 0.8.
For CCOC(=O)Cn1c(=O)c2c(nc3n2CCN3Cc2ccccc2)n(C)c1=O the results were CYP2C9 activ 1, Cav32 inh 1.2, CYP2C19 inh -7, CYP2C9 inhib 1 and CYP2C19 act 1.1.
`COC(=O)c1cccnc1NC(=S)NNC(=O)c1ccccc1` gave CYP2C9 activ 0.9, Cav32 inh -0.61, CYP2C19 inh -6, CYP2C9 inhib 12 and CYP2C19 act 1.1.
Screening CSc1cccc(NC(=O)COc2cccc3ccccc23)c1 returned CYP2C9 activ 2.2*, Cav32 inh -0.66, CYP2C19 inh 30, CYP2C9 inhib -121 and CYP2C19 act 0.7.
COc1cc2ccccc2cc1-c1nnc(COc2ccccc2)o1 was read as CYP2C9 activ 1.1, Cav32 inh 0.76, CYP2C19 inh 11, CYP2C9 inhib -14 and CYP2C19 act 0.9.
`O=C(Nc1ccc2nc(-c3cccs3)[nH]c2c1)c1cccs1` gave CYP2C9 activ 0.2, Cav32 inh -0.76, CYP2C19 inh 57*, CYP2C9 inhib 81* and CYP2C19 act 0.4.
For NC(=O)C(c1cccc(Cl)c1)c1ncc(C(F)(F)F)cc1Cl (stereo not given) the results were CYP2C9 activ 1, Cav32 inh -0.15, CYP2C19 inh 41, CYP2C9 inhib 3 and CYP2C19 act 0.6.
For CC(c1ccccc1)N1CC(C(=O)N2CCN(c3ccccc3)CC2)CC1=O (stereo not given) the results were CYP2C9 activ 1.1, Cav32 inh 0.069, CYP2C19 inh 2, CYP2C9 inhib -11 and CYP2C19 act 1.
For Cc1cccc(Cc2c(C)nc3c(C(=O)NCc4ccco4)cnn3c2C)c1 the results were CYP2C9 activ 0.4, Cav32 inh 0.083, CYP2C19 inh 50*, CYP2C9 inhib 56* and CYP2C19 act 0.5.
`CO/N=C/NC(=O)c1cn(-c2ccc(F)cc2)c(=O)c2ccccc12` gave CYP2C9 activ 0.9, Cav32 inh 0.77, CYP2C19 inh 14, CYP2C9 inhib 6 and CYP2C19 act 0.9.
`Cn1c(SCC(=O)Nc2cc(=O)n(C)c(=O)n2C)nnc1C12CC3CC(CC(C3)C1)C2` gave CYP2C9 activ 1.2, CYP2C19 inh -20, CYP2C9 inhib -20 and CYP2C19 act 1.2.
For Clc1ccccc1-c1nn2c(Cn3cnc4ccccc43)nnc2s1 the results were CYP2C9 activ 0.7, CYP2C19 inh 58*, CYP2C9 inhib 25 and CYP2C19 act 0.4.
`CCn1c(SCC(=O)N/N=C/C=C\c2ccccc2[N+](=O)[O-])nc2ccccc21` gave CYP2C9 activ 1.5, Cav32 inh 0.62, CYP2C19 inh -5, CYP2C9 inhib -51 and CYP2C19 act 1.
COCCn1nnnc1CN1CCC(O)(c2cccc(C(F)(F)F)c2)CC1 was read as CYP2C9 activ 0.9, Cav32 inh 0.16, CYP2C19 inh 32, CYP2C9 inhib 5 and CYP2C19 act 0.7.
`O=C(NC(CSSCC(NC(=O)c1ccccc1)C(=O)O)C(=O)O)c1ccccc1` (stereo not given) gave Cav32 inh -0.55.
For CC1=Nn2c(nnc2-c2ccc(F)cc2)SC1 the results were CYP2C9 activ 1, Cav32 inh 0.33, CYP2C19 inh 6, CYP2C9 inhib -4 and CYP2C19 act 0.9.
COc1cc(NC(=O)Cn2nnc(-c3ccncc3)n2)cc(OC)c1 was read as CYP2C9 activ 0.1, Cav32 inh 0.45, CYP2C19 inh 89*, CYP2C9 inhib 92* and CYP2C19 act 0.1.
